Experiment [1] concerns the target Cytochrome P450 2C9 (Homo sapiens) (UniProt P11712). Put plainly: Cytochrome P450 Family 2 Subfamily C Member 9 (CYP2C9) small molecule antagonists: luciferase reporter qHTS assay (AID 1671198). The following applies: P450-Glo CYP2C9 enzyme assay, luciferin luminescence; series mostly up to 115 µM. In short, it runs like this:
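P450-Glo proluciferin substrate with CYP2C9 enzyme; 10 min RT preincubation, then NADPH regeneration 1 h at 37C; luciferin detection reagent 20 min RT, luminescence in relative luminescence units.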
For orientation: Reporter assays use an easily measured gene product as a stand-in for the process of interest.

In experiment [2] the target is Voltage-gated inwardly rectifying potassium channel KCNH2 (Homo sapiens) (UniProt Q12809). Put plainly: Human Ether-a-go-go-Related Gene (hERG) channel small molecule antagonists: fluorescence cell-based qHTS assay (AID 1671200).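 For activity change, negative = inhibition: hERG-expressing U2OS cells given a thallium stimulus after FluxOR II dye loading.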 The following applies: hERG-U2OS cells, FluxOR thallium flux fluorescence; series mostly up to 76.8 µM. In short, it runs like this: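 Read-out: thallium influx as a surrogate for potassium, tracked as fluorescence (480 nm ex/540 nm em) every second for 2 min after Stimulus Buffer addition in dye-loaded hERG-U2OS cells.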
(Block of hERG is tested as a sign of cardiac risk.)

The target in experiment [3] is Cytochrome P450 3A4 (Homo sapiens) (UniProt P08684). Put plainly: Cytochrome P450 Family 3 Subfamily A Member 4 (CYP3A4) small molecule antagonists: luciferase reporter qHTS assay (AID 1671201). The following applies: P450-Glo CYP3A4 enzyme, luciferin luminescence, 1 h; series mostly up to 115 µM. In short, it runs like this:
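Luminescent readout (RLU) proportional to CYP3A4 activity, from luciferin generated off a proluciferin substrate. Enzyme–substrate mix plus compound 10 min at room temp, NADPH regeneration 1 h, detection reagent 20 min.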

Experiment [4] concerns the target Cytochrome P450 1A2 (Homo sapiens) (UniProt P05177). Put plainly: Cytochrome P450 Family 1 Subfamily A Member 2 (CYP1A2) small molecule antagonists: luciferase reporter qHTS assay (AID 1671199). The conditions noted are these: P450-Glo CYP1A2 enzyme, luciferin luminescence, 1 h; series mostly up to 115 µM. In short, it runs like this:
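Luminescence from luciferin formed by CYP1A2 from a proluciferin substrate, read 20 min after detection reagent. Compound was pre-incubated 10 min with enzyme-substrate, and reaction started with NADPH regeneration solution for 1 h at room temperature; furafylline control.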

Several values for one entry are separate records, joined by “and”; a condition that tells them apart may be missing. Identical values can stand only once. Records with an inconclusive call do not appear. Some structures have more than one record in an assay (separate samples or runs), and their calls can disagree. Activity calls are given as the source filed them. Calls come from the whole dose curve; as a rule, active = well fitted curve in the direction sought with a large enough effect in the repeat runs; inconclusive = weak or mixed curves; inactive = no such curve, though single readings can be large; an effect the other way counts as inactive or inconclusive.
% is set by controls: 0 for no effect and ±100 for the full control effect; potency is the fitted concentration of half-maximal effect.
Note: nearly all actives have a fitted effect of over 50% in size.

Cytochrome P450 3A4 (Homo sapiens), sequence (P08684 whole entry, looked up): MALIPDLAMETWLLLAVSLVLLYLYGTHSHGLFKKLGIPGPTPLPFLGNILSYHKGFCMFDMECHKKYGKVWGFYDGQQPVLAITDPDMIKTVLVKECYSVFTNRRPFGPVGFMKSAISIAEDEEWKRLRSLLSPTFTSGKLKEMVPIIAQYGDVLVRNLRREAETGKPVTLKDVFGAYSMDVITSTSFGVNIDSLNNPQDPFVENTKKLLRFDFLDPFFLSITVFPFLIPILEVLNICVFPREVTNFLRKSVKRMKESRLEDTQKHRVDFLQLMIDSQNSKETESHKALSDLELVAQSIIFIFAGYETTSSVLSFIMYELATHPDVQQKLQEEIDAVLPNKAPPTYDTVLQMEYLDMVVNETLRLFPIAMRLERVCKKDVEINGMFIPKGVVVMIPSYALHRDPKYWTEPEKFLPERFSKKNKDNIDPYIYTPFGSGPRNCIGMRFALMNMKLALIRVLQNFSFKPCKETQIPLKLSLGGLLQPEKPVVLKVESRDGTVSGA
Cytochrome P450 2C9 (Homo sapiens), sequence (P11712 whole entry, looked up): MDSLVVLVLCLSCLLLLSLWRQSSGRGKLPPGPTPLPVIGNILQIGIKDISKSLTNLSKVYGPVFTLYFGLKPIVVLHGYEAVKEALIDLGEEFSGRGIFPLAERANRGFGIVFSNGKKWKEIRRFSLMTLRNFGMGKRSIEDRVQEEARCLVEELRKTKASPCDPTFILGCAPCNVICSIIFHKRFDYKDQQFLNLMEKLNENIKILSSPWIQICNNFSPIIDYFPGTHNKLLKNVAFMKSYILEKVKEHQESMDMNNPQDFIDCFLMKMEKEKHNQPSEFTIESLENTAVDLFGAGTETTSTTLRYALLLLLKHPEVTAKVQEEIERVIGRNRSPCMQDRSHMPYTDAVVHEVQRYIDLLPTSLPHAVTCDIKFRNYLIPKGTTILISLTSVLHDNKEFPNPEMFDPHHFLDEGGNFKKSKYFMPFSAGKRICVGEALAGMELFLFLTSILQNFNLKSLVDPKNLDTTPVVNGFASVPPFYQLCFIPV
Voltage-gated inwardly rectifying potassium channel KCNH2 (Homo sapiens), sequence (Q12809 whole entry, looked up): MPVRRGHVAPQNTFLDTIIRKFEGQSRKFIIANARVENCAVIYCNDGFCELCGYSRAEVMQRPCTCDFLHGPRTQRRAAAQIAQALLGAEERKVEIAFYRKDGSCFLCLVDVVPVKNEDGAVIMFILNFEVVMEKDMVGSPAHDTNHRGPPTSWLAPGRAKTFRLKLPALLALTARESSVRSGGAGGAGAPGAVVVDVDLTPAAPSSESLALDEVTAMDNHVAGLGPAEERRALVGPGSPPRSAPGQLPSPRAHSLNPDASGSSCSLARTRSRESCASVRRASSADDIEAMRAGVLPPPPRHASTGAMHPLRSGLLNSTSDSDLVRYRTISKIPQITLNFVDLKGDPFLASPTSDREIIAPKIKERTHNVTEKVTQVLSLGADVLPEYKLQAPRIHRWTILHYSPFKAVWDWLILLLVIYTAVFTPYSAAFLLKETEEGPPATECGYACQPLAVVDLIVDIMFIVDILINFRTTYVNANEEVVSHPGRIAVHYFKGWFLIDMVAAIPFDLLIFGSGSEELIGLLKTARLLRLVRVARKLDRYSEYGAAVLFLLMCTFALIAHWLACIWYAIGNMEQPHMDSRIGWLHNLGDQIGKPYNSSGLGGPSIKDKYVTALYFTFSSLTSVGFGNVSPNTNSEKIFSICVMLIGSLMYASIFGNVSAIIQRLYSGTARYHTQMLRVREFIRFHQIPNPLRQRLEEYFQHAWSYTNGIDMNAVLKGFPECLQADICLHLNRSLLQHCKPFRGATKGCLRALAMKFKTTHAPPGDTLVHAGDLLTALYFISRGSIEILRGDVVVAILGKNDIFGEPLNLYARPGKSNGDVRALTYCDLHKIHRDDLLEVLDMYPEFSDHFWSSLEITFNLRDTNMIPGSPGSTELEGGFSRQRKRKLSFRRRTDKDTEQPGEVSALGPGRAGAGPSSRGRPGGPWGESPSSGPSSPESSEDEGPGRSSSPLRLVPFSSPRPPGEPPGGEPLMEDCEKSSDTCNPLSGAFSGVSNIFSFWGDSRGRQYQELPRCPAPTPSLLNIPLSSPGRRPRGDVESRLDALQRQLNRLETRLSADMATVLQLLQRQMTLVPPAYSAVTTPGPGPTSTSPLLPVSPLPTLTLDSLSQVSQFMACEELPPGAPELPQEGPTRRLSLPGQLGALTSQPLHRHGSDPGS
Cytochrome P450 1A2 (Homo sapiens), sequence (P05177 whole entry, looked up): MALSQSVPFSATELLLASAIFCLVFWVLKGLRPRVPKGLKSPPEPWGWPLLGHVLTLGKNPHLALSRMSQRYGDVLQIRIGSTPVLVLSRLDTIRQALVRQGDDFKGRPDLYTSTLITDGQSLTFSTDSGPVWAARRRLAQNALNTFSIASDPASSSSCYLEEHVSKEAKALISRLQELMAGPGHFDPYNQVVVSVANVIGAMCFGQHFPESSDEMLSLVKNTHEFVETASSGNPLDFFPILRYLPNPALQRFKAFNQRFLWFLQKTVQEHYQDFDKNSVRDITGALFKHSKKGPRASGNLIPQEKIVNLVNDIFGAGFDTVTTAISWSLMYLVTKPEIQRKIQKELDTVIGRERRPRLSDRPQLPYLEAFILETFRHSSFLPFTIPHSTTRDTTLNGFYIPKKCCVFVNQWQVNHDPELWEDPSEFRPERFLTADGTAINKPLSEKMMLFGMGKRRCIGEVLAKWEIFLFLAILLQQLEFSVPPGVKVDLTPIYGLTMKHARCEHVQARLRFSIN

In the case of `CC(C)c1ccc(C(C)C)cc1`, the Potency entry in experiment [1], in experiment [2] and in experiment [3] was “inactive” each time.

Consider `COCN(COC)c1nc(N(COC)COC)nc(N(COC)COC)n1`, for which the Potency result in experiment [4] and in experiment [2] was “inactive” throughout.

Take `CCCOCC(C)O` (configuration not stated): the Potency result in experiment [1], in experiment [4], in experiment [2] and in experiment [3] was “inactive” each time.

Regarding `CC(O)CNCC(C)O` (configuration not stated), the Potency in experiment [1] was 35.8 µM (active) and inactive; in experiment [3] it was 31.9 µM (active) and inactive. In addition, the Potency result in experiment [4] and in experiment [2] was “inactive” each time.

As for `OCCOCCOCCOCCOCCO`, the Potency entry in experiment [2] was “inactive”.

`CCN(CC)CCNC(=O)c1ccc(N)cc1`: the Potency result in experiment [2] is “inactive”.

For `C=CC(=O)NCOCCCC`, the Potency entry in experiment [1], in experiment [4], in experiment [2] and in experiment [3] was “inactive” throughout.

`CC(=O)c1nccs1`: the Potency in experiment [1] is 32.8 µM (active) and inactive. The Potency result in experiment [2] was “inactive”.

As for `COc1ccccc1[N+](=O)[O-]`, the Potency result in experiment [1], in experiment [2] and in experiment [3] was “inactive” in each case.

Consider `CO[Si](CCCNCCN)(OC)OC`, for which the Potency entry in experiment [1], in experiment [2] and in experiment [3] was “inactive” in each case.

Consider `CCOC(=O)c1ccc(O)cc1`, for which, in experiment [2], the Potency entry is “inactive”.

As for `CCn1cc(C(=O)O)c(=O)c2cc3c(cc21)OCO3`, the activity change, negative = inhibition in experiment [1] was 4.54% [at 23.6 µM] (inactive). Moreover, the Potency entry in experiment [2] is “inactive”.

As for `CC(COCC(C)OC(=O)c1ccccc1)OC(=O)c1ccccc1` (configuration not stated), the Potency in experiment [1] is 6.28 µM (active) and 5.64 µM (active); in experiment [4] it was 9.95 µM (active) and 6.33 µM (active). Further, in experiment [3], the Potency entry is “inactive”.

Regarding `C=C1C[C@]23C[C@@]1(O)CC[C@H]2[C@@]12C=C[C@H](O)[C@@](C)(C(=O)O1)[C@H]2[C@@H]3C(=O)O`, in experiment [2], the Potency result is “inactive”.

For `Clc1cccc(Cl)c1NC1=NCCN1`, the Potency result in experiment [2] was “inactive”.

Take `CC(CN1c2ccccc2Sc2ccccc21)N(C)C` (configuration not stated): in experiment [2], the Potency is 22.1 µM (active) and 21.9 µM (active) and 21.3 µM (active). In experiment [3], the Potency entry is “inactive”.

Take `OC1CCCCC1`: the Potency entry in experiment [1], in experiment [4], in experiment [2] and in experiment [3] was “inactive” each time.

On to `O=C(c1ccccc1)c1ccc(O)c(O)c1O`, for which the Potency in experiment [1] was 40.3 µM (active) and 63.3 µM (active). Also, in experiment [2], the Potency entry was “inactive”.

For the compound `Nc1cccc(N)n1`, the Potency entry in experiment [4], in experiment [2] and in experiment [3] was “inactive” each time.

Take `N[C@@H](Cc1cc(I)c(Oc2ccc(O)c(I)c2)c(I)c1)C(=O)O`: the Potency result in experiment [2] was “inactive”.

The values above are taken from PubChem BioAssay (Tox21).
